Compounds without any hit were thinned out: in the full panel of roughly 83,000, 20% have a hit.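 The test compound was applied at a single concentration to cells in 96-well plates for 48 hours, and percent growth was recorded.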 Values without a mark were called inactive. The source made the active and inactive calls. The calls were made as follows: active = growth percent below 10; inactive = the rest.

The test system of the experiment is HL-60(TB) leukemia. Briefly: NCI-60 one-dose screen, 48 h (100 = growth as untreated, 0 = no growth, -100 = all killed). The following applies: 10 µM unless noted.
In the case of `O=C1NC(=Nc2ccc(O)cc2)S/C1=C\c1cccc(Cl)c1`, the growth is 22.9%.

Turning to `CC(/C=C/C=C(\C)[C@H](O)[C@H](C)C(=O)O[C@H]1C[C@H](C)C=C2C=C[C@@]3(C)O[C@@H](O)CC(=O)[C@]3(C)[C@H]21)=C\C=C\C(=O)O`, the growth is 34%.

On to `C=C1C(=O)O[C@H]2[C@H]1CC/C(Cn1cc(CCC)nn1)=C\CC[C@@]1(C)O[C@@H]21`, for which the growth was -13.9% (active).

On to `COC(c1ccccc1)(c1ccccc1)c1ccccc1`, for which the growth was 111%.

Regarding `N#CC1=C(N)Oc2c(ccc3cccnc23)C1c1ccccc1` (stereo not given), the growth is 13.3%.

Regarding `COc1ccc(C(=O)N2N=C(c3ccc(Br)cc3)CC2c2cn(-c3ccccc3)nc2-c2ccccc2)cc1` (stereo not given), the growth is 32.7%.

As for `N#Cc1ccc(N2Cc3cc(Cl)ccc3OC3=C2C(=O)N(Cc2ccccc2)C3=O)cc1`, the growth is -48.2% (active).

Consider `c1ccc2c(c1)CN(CCCN1CCOCC1)C2`, for which the growth is 105%.

On to `CNc1nc(S(=O)c2ccc(C#N)cc2)nc2ccccc12` (stereo not given), for which the growth is 79.9%.

With `CCCc1cc(CCC)n2nc(N)nc2n1`, the growth was 105%.

With `CCSc1oc(C)nc1[P+](c1ccccc1)(c1ccccc1)c1ccccc1`, the growth was 7.21% (active).

Regarding `O=C(NCCNCCO)c1cc([N+](=O)[O-])cc([N+](=O)[O-])c1O`, the growth is 102%.

`COc1cc2c(/C=C3\C(=O)Nc4ccc(Br)cc43)c(Cl)n(C)c2cc1C`: the growth is -13.1% (active).

As for `COc1cc(/C=C/c2cc(/C=C/c3ccc(O)c(OC)c3)n(-c3ccc(Cl)cc3)c(=O)n2)ccc1O`, the growth was 92.6%.

With `COc1ccc(-c2nc3c(N)c(CO)c(C)nc3o2)cc1`, the growth is 98.3%.

On to `O=[N+]([O-])c1cc(F)c2cccnc2c1O`, for which the growth is 72.9%.

Turning to `NC(=NC1C2CC3CC(C2)CC1C3)Nc1ccc(I)cc1` (stereo not given), the growth is 101%.

`C[C@@H](CO)[C@@H]1CC[C@]2(C(=O)N3CCN(C)CC3)CC[C@]3(C)[C@H](CC[C@@H]4[C@@]5(C)CC[C@H](O)C(C)(C)[C@@H]5CC[C@]43C)[C@@H]12`: the growth is -46.9% (active).

With `CCOC(=O)CC1CSC(N/N=C/c2ccc(F)c(Br)c2)=N1` (stereo not given), the growth is 93.6%.

`COP(=O)(OC)C(c1ccc(O)cc1)(c1ccc(O)cc1)c1ccc(O)cc1`: the growth was 93.4%.

Consider `O=C1CSC(=S)N1/N=C/c1ccc(Cl)s1`, for which the growth was 91%.

Consider `O=C(O)CSCc1nc2ccccc2[nH]1`, for which the growth is 136%.

Regarding `O=[N+]([O-])c1ccc(N=Nc2c(O)c(N=Nc3cc([N+](=O)[O-])cc([N+](=O)[O-])c3O)cc(N=Nc3cc(S(=O)(=O)O)cc4cc(S(=O)(=O)O)cc(O)c34)c2O)cc1`, the growth was 87.2%.

Consider `NCCCc1nnc(CCC(=O)c2nc3ccccc3[nH]2)o1`, for which the growth was 92.3%.

In the case of `COc1cc(-c2nc3ccccc3s2)ccc1OCc1nc2n(n1)S(=O)(=O)c1ccccc1N2C`, the growth is 79.2%.

In the case of `O=C(NCCN1CCC(O)CC1)c1cc2c(o1)C(=O)c1ccccc1C2=O`, the growth is -13.9% (active).

Regarding `CC1(C)NCCC[C@]2(C)[C@H]3CC[C@H]4[C@H]5[C@H](C(=O)/C=C/c6cccnc6)CCC[C@]5(CO)CC[C@@]4(C)[C@]3(C)CC[C@@H]12`, the growth is 23.9%.

`COC(=O)c1cncc(C(=O)Nc2ccc(-n3cnc4ccccc43)cc2)c1`: the growth is 93.7%.

In the case of `C=C(C)[C@@H]1CC[C@]2(C)[C@H](CC=C3[C@@H]4C[C@](C)(C(=O)N5CCN(C)CC5)CC[C@]4(C)CC[C@]32C)[C@@]1(C)CCC#N`, the growth is 22.6%.

With `Clc1ccc(C2CC(c3cccc(Nc4ccncc4)c3)=NN2c2cc(Cl)cc(Cl)c2)cc1` (stereo not given), the growth is 24.8%.

Take `COc1ccc(S(=O)(=O)n2cc(C3OC(c4cc(OC)c(OC)c(OC)c4)=NN3C(C)=O)c3ccccc32)cc1OC` (stereo not given): the growth was 111%.

Turning to `Nc1cc2[nH]c(=O)c3ccccc3c2cc1Br`, the growth is 125%.

Consider `O=c1c2c(=NCCN3CCCC3)cc3c(=O)n(CCCN4CCOCC4)c(=O)c4c(-c5ccc(CN6CCCC6)cc5)cc(c(O)n1CCCN1CCOCC1)c2c4-3`, for which the growth was -36.5% (active).

`O=C(c1cccs1)c1ccccc1Cc1ccccc1`: the growth is 98.8%.

`Cc1cc2nc3[nH]c4ccccc4c3nc2cc1C`: the growth was 55.2%.

For the compound `Clc1cc(Br)ccc1-c1ccc(CNCC2CCNCC2)o1`, the growth is 67.7%.

Take `CC/C=C\C/C=C/C=C1/C(=O)C=C[C@@H]1C/C=C\CCCC(=O)OC`: the growth is 8.98% (active).

`COC(=O)c1cc(N=C2NC(=O)/C(=C/C=C/c3ccccc3)S2)ccc1O`: the growth was -0.749% (active).

Take `Cc1ccc(-c2cc3nc(C(Cl)Cl)nc(-c4ccccc4C)n3n2)cc1`: the growth was 78.4%.

`CCN1CCN(CC(=O)Nc2nc3ccc(NCc4ccc(C)cc4)cc3s2)CC1`: the growth is 32.5%.

Values taken from PubChem BioAssay (NCI).
